According to PubChem BioAssay AID1851 (National Center for Advancing Translational Sciences (NCATS), 2009):
Out of some 16,000 compounds screened, about 5,100 (32%) were called active. Another 25% or so got no clear call; they are omitted. The call rests on the fitted dose curve; in most records, active means well fitted curve in the direction sought with a large enough effect; inconclusive means small, poorly fitted or top-dose-only effect, or effect the other way; inactive means no such curve, though single readings can be large or run the other way. Some of the results follow.

Biological target: Cytochrome P450 3A4 (Homo sapiens) (UniProt P08684)
Sequence (P08684 whole entry, looked up): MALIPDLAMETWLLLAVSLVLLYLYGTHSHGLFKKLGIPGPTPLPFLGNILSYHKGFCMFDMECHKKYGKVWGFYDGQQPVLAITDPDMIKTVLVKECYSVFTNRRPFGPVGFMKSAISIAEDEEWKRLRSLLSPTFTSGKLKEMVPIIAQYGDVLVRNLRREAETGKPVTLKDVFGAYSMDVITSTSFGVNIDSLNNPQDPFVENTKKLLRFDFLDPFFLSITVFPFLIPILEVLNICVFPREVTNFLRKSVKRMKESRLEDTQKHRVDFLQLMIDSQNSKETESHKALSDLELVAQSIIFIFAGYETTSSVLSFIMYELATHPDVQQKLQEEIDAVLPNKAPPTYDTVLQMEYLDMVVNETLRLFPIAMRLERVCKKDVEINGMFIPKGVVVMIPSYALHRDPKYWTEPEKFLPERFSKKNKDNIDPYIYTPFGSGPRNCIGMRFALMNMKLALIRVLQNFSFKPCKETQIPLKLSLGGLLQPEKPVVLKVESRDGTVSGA
Test: Cytochrome panel assay with activity outcomes
Conditions: recombinant CYP, pro-luciferin dealkylation, luminescence, p450-cyp3a4; series mostly up to 57.1 µM
On the % scale 0 is the no-effect control and ±100 the full control effect.

| SMILES | AC50 | activity, negative = inhibition |
| --- | --- | --- |
| Cc1ccccc1C(=O)NC(C)c1ccc2c(c1)CCCC2 (stereo not drawn) | inactive | – |
| Cn1c(C(F)(F)F)nc2c(=O)oc3ccccc3c21 | inactive | – |
| CC(C)Oc1ccc(/C(O)=C2/C(=O)C(=O)N(Cc3cccnc3)C2c2ccco2)cc1 (stereo not drawn) | 14.1 µM (active) | – |
| Cc1ccc(NC(=O)Nc2ncccc2C)cc1 | – | -13.7% [at 2.29 µM] (inactive) |
| Cc1cc(OCC(F)(F)C(F)(F)C(F)(F)C(F)(F)C(F)(F)C(F)F)nc(N)n1 | inactive | – |
| COCCNc1nc(-c2ccc(N(C)C)cc2)nc2ccccc12 | 12.6 µM (active) | – |
| Cc1cccc(-n2c(=O)c3c(n4cnnc24)-c2ccccc2CC32CCCCC2)c1 | – | -17.5% [at 2.29 µM] (inactive) |
| O=C(Nc1ccccc1)N1CCSc2cc(Cl)ccc21 | inactive | – |
| Nc1nc(SCC(=O)Nc2ccccc2Sc2ccc(Cl)cc2)n[nH]1 | 0.708 µM (active) | – |
| COCCn1c(=O)c(-c2cccs2)nc2cnc(N3CCNCC3)nc21 | 15.8 µM (active) | – |
| Cc1[nH]c(N)nc(=S)c1CCC(=O)O | – | -2.07% [at 11.4 µM] (inactive) |
| Clc1ccccc1-c1ccc2ncnc(NCc3cccnc3)c2c1 | 2 µM (active) | – |
| COc1ccccc1C(=O)N/C(=C/c1ccc(Br)cc1)C(=O)NCC(=O)O | 8.91 µM (active) | – |
| COc1ccc(Oc2ncc3nc(C)c(=O)n(-c4ccccc4)c3n2)cc1 | 5.01 µM (active) | – |
| C=C(C)[C@@H]1CC=C(C(=O)O)CC1 | inactive | – |
| Cc1ccccc1OCCNC(=S)Nc1ccccc1 | 12.6 µM (active) | – |
| Nc1ccc(Sc2cnn(-c3ccccc3)c(=O)c2Cl)cc1 | 8.91 µM (active) | – |
| CC(=O)Nc1ccc(S(=O)(=O)N2CCC(N(C)CCC(C)C)CC2)cc1 | inactive | – |
| COc1ccccc1CNc1nc(-c2ccc3c(c2)OCO3)nc2ccccc12 | 1.26 µM (active) | – |
| C[C@@H]1/C=C\CC(=O)OC[C@H](C)C(=O)N[C@@H](C)C(=O)OC1 | – | -13.1% [at 11.4 µM] (inactive) |
| COCCNC(=O)c1onc(CSc2cccc(Cl)c2)c1C(=O)O | inactive | – |

| SMILES | AC50 | activity, negative = inhibition |
| --- | --- | --- |
| Cc1ccc(OCCNC(=O)c2cc(-n3cnnc3)ccc2Cl)cc1C | 7.94 µM (active) | – |
| Cc1ccccc1-c1nc(NC2CCNCC2)c2ccccc2n1 | inactive | – |
| Fc1ccc(-c2cnc(-c3cccs3)o2)cc1 | inactive | – |
| COc1ccc(-c2nc(-c3ccccc3)c(-c3cc([N+](=O)[O-])ccc3C)[nH]2)cc1O | 5.01 µM (active) | – |
| Cn1c(=O)c2cn(-c3ccccc3)cc2n(C)c1=O | – | -2.19% [at 11.4 µM] (inactive) |
| CCN(CC)CCNC(=O)c1cc(S(C)(=O)=O)ccc1OC | inactive | – |
| N#C/C(=C\c1cn[nH]c1-c1ccccc1)C(=O)NC1CCCCCC1 | 7.08 µM (active) | – |
| O=C(O)C1=CCNCC1 | inactive | – |
| FC(F)(F)c1nc(-c2ccncc2)ncc1-c1nnnn1-c1ccccc1 | 5.62 µM (active) | – |
| CCN1CCC[C@@H]1CNC(=O)c1cc(S(N)(=O)=O)ccc1OC | inactive | – |
| Cn1c(SCC(=O)NC2CC2)nnc1-c1cccc(NC(=O)c2ccccc2F)c1 | 12.6 µM (active) | – |
| COc1ccc(-c2cc(C(F)(F)F)nc(N3CCN(C)CC3)n2)cc1OC | inactive | – |
| CC(C)N=c1cc2n(-c3ccc(Cl)cc3)c3ccccc3nc-2cc1Nc1ccc(Cl)cc1 | inactive | – |
| COCCCNC(=O)/C=C/c1ccc(Cl)cc1 | inactive | – |
| C[N+](C)(C)c1ccc([C@H](N)C(=O)O)cc1 | – | 1.95% [at 11.4 µM] (inactive) |
| CC(C)NC[C@H](O)COc1cccc2ccccc12 | inactive | – |
| O=C1c2cccc3c(Nc4ccccc4Cl)c([N+](=O)[O-])cc(c23)C(=O)N1CCO | 14.1 µM (active) | – |
| COc1cccc(-c2cc(C(F)(F)F)nc(N3CCN(c4ccccc4)CC3)n2)c1 | inactive | – |
| COc1ccc2cc(CCNC(=O)C3CC3)c(=O)[nH]c2c1 | inactive | – |
| Cc1cccc(CNc2cc(-c3ccccc3Cl)ncn2)c1 | 15.8 µM (active) | – |
| COc1ccc(C(=O)c2c[nH]c(C(=O)NCc3cccs3)c2)cc1 | inactive | – |

| SMILES | AC50 | activity, negative = inhibition |
| --- | --- | --- |
| Nc1nc(-c2ccccc2)cc(-c2ccccc2O)n1 | inactive | – |
| CCCCOC(=O)CCc1c(C)[nH]c(=O)c(C#N)c1C | inactive | – |
| CC(C)=CCC/C(C)=C/CO/N=C1/C[C@@H](O)[C@@H](O)[C@@H]2[C@@H]3C(=O)N(Cc4ccc5c(c4)OCO5)C(=O)[C@H]3CC[C@H]12 | 1.58 µM (active) | – |
| COc1cccc([C@@H]2Oc3ccc(OC)cc3/C(=N/O[C@@H](C)CN3CCCc4nc(C)c(C)cc43)[C@@H]2O)c1 | 3.16 µM (active) | – |
| C(=C\c1nnc(-c2cccs2)o1)/c1ccccc1 | inactive | – |
| N#Cc1c(-c2ccccc2)ccnc1Oc1ccccc1 | inactive | – |
| CC(C)=C[C@H]1[C@@H](C(=O)Oc2ccccc2C(C)C)C1(C)C | – | -13.1% [at 11.4 µM] (inactive) |
| Cc1noc(C)c1-c1ccc2ncnc(N(C)Cc3ccco3)c2c1 | 25.1 µM (active) | – |
| NCCCCCc1nnc(SCc2ccccc2Cl)o1 | inactive | – |
| Cc1cccc2sc(NC(=O)C3c4ccccc4Oc4ccccc43)nc12 | 12.6 µM (active) | – |
| COc1cccc2c1C(=O)c1c(O)c3c(c(O)c1C2=O)C[C@@](O)(C(=O)CO)C[C@H]3O[C@H]1C[C@@H](N)[C@H](O)[C@@H](C)O1.[W] | – | -15.2% [at 11.4 µM] (inactive) |
| COC(=O)[C@@]1(Cc2ccccc2)[C@H]2c3cc(C(=O)N4CCCC4)n(Cc4ccc(OC)c(OC)c4)c3C[C@H]2CN1C(=O)c1ccccc1 | 1.26 µM (active) | – |
| Cc1cc(C(=O)CC#N)c(C)n1CC(F)(F)F | 3.16 µM (active) | – |
| O=C(Nc1nnc(-c2ccc(Cl)cc2)o1)Nc1ccccc1Cl | – | -3.31% [at 2.29 µM] (inactive) |
| C/C(CC(=O)Nc1cc(Cl)ccc1Cl)=N\NC(N)=S | 14.1 µM (active) | – |
| CC1(C)S[C@@H]2[C@H](NC(=O)[C@@H](NC(=O)N3CCNC3=O)c3ccccc3)C(=O)N2[C@H]1C(=O)O | inactive | – |
| O=S(=O)(O)c1ccc(N=Nc2ccccc2)cc1 | – | 0.763% [at 11.4 µM] (inactive) |
| CC(C)(C)c1cc(/C=C(\C#N)C(N)=S)cc(C(C)(C)C)c1O | 3.98 µM (active) | – |
| Cc1noc(C)c1-c1cncnc1NCCN1CCOCC1 | 6.31 µM (active) | – |
| COc1ccc(/C=N\NC(=O)O)cc1 | – | -13.4% [at 11.4 µM] (inactive) |
| CCc1cc2c(nc1CC)CCN(CC/C(C)=N/O[C@@H](C)c1cc(-c3c(C)cc(C)cc3C)no1)C2 | 3.98 µM (active) | – |
